Screens (PubChem)
Only some compounds are listed: those with a hit (about 0.39% of all), similar ones and a draw of the others.
USP2a block = blocks human ubiquitin-specific protease USP2a; USP2 core, Ub-CHOP2 coupled fluorogenic reporter, 485/531; Potency, µM (top dose mostly 38.3 µM), inactives show at the highest dose activity change, negative = inhibition, actives largely listed as inhibitors; 330,000 compounds, 0.01% hits;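 also: plate controls were DMSO wells for no effect and full inhibition by NEM control for full effect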
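Cell-free coupled assay: 10nM USP2 core preincubated 30min RT with compound in Tris-HCl pH 8.0/CaCl2/CHAPS buffer, then 25nM Ub-CHOP2 and 25nM reporter substrate; fluorescence (Ex 485/Em 531) read after 60min RT, normalized to NEM inhibition, concentration-response curves fitted.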
Tb PFK inh = inhibitors of T. brucei phosphofructokinase. AID 485367. Potency, µM (series often up to 57.5 µM), for the others: top-dose activity, negative = inhibition, hits mostly inhibitors. 330,000 compounds, 0.17% hits. T. brucei PFK, ADP-Glo luminescence;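 also: 0% = uninhibited 1x PFK enzyme wells and -100% = no-enzyme wells; nearly all actives have a fitted effect of over 60% in size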
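ADP-Glo luminescence quantified ADP after 45 min at room temperature, with 1.25 nM T. brucei PFK, 0.1 mM ATP and 0.5 mM fructose-6-phosphate in pH 8.0 TEA buffer. qHTS titrations up to 57 µM; curves classified by quality.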
GLS inh = blocks human kidney-isoform glutaminase activity; GLS enzymatic activity, qHTS titration; Potency, µM (top dose mostly 45.5 µM), without a hit: at the top dose activity change, negative = inhibition, usual class: inhibitors; 410,000 compounds, 0.21% hits; AID 624170; also: % is scaled to controls: 0 for no effect and ±100 for the full control effect
Target sequence (O94925 whole entry, looked up, canonical isoform): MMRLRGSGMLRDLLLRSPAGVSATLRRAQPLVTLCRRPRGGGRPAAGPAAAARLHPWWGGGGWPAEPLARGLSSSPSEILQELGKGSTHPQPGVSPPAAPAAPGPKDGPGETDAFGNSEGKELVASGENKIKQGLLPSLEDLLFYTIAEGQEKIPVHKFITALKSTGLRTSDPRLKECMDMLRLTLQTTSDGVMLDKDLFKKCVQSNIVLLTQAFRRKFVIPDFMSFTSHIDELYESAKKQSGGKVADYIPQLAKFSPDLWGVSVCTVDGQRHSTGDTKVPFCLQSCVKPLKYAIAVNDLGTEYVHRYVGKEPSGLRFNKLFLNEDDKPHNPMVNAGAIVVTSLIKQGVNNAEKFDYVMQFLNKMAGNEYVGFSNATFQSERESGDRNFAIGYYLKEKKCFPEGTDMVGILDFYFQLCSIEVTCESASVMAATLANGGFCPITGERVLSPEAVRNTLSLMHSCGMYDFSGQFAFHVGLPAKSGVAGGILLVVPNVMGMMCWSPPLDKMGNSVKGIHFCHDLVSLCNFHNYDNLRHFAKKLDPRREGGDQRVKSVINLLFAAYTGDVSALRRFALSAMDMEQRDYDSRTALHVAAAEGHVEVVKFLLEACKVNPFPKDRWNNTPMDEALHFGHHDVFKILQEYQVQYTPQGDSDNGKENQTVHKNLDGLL
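Enzyme dispensed in phosphate buffer (45 mM, pH 8.2, 0.02% Tween-20), compounds pinned in, then 1 mM L-glutamine solution and the glutamate oxidase–HRP–Amplex Red mix added; fluorescence read immediately and again after 30 min at room temperature.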
p53 reactivation = mutant p53 re-activation in reporter cells | H1299 p53-A138V BP100-luciferase reporter, luminescence, 24 h | Potency, µM (titrated, usually from 92.2 µM), for the others: top-dose activity change, positive = activation, hits mostly activators | 320,000 compounds, 0.063% hits; also: % of control where 0% means no effect; nearly all actives have a fitted effect of over 45% in size
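H1299 (p53-null), stable ts p53-A138V + BP100-Luc; 1000 cells/well, Opti-MEM/10% FBS; cpd 4 pt, 1:5; 24 h, 37 deg C, 5% CO2; detection reagent 10 min RT; luminescence.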
* marks the source's active call; other numbers are inactive results; ? = inconclusive; . = no result shown; ! = repeats disagree. Calls follow the shape of the dose curve; as a rule, active = well fitted curve in the direction sought with a large enough effect; inconclusive = small, poorly fitted or top-dose-only effect, or another doubt; inactive = no such curve, though single readings can be large; an effect the other way counts as inactive or inconclusive. Potency is read from the fitted curve at half-maximal effect.

SMILES	USP2a block	Tb PFK inh	GLS inh	p53 reactivation
C#CCOCCOCCOCCNc1nc(N2CCN(C(=O)CCCCCCCCCCNC(=O)[C@H]([C@@H](C)CC)n3cc(CCCCCN)nn3)CC2)nc(N2CCN(C(=O)CCCCCCCCCCNC(=O)[C@H](CCCCN)n3cc(CCCC(=O)O)nn3)CC2)n1	10µM*	-13%	-15%	11%
Cc1c(-c2ccnc3cc(C(=O)O)nn23)cnn1C	3%	-30%	7.9µM*	1%
O=C(O)c1cc(-c2ccc(/C=C3\NC(=O)N(c4ccc(Cl)cc4)C3=O)o2)ccc1Cl	4%	-3%	20µM*	7%
CCOc1ccc(NC(=O)Cn2c(=O)n(-c3ccccc3)c(=O)c3ccc(C(=O)NCc4ccc5c(c4)OCO5)cc32)cc1	.	.	-12%	.
C[n+]1cc2c3c(ccc2c2ccc4cc5c(cc4c21)OCO5)OCO3	.	.	3.2µM*	.
Cc1cc(C)c(Nc2nc3ccccc3n3c(C)nnc23)c(C)c1	.	.	3%	.
CCC(=O)N1c2ccccc2CC1C(=O)NCCCN1CCN(c2cccc(Cl)c2)CC1 (stereo not given)	.	.	3%	.
COc1ccccc1C(=O)Nc1ccccc1SC(=O)c1ccccc1OC	2%	?	23%	13µM*
CC1(C)CC[C@]2(C(=O)n3ccnc3)CC[C@]3(C)[C@H](C(=O)C=C4[C@@]5(C)C=C(C#N)C(=O)C(C)(C)[C@@H]5CC[C@]43C)[C@@H]2C1	.	.	10µM*	.
Cc1ccc(CNC(=O)C2CCN(S(=O)(=O)c3ccc4c(c3)oc(=O)n4C)CC2)cc1	.	.	1%	.
COc1ccc(CCNC(=O)CSc2ccc3ccccc3c2)cc1OC	1%	9%	-5%	5%
Cc1ccc(/C=N/Nc2nc3ccccc3s2)o1	1%	0%	8.9µM*	?
CN(C)S(=O)(=O)c1cccc(-n2sc3ccccc3c2=O)c1	-3%	13µM*	?	-2%
COc1cccc(-c2nnc(-c3ccco3)o2)c1	0%	0%	?	40µM*
CCOC(=O)c1c(NC(=O)CC2Nc3ccccc3NC2=O)sc(C)c1C (stereo not given)	-2%	1%	13µM*	-7%
Cc1cccc(N(CC(N)=O)C2SC(=O)N(Cc3cccc(C(=O)O)c3)C2=O)c1 (stereo not given)	.	.	45%	.
CCOC(=O)c1cccc(NC(=O)CN2C(=O)c3ccccc3Sc3ncccc32)c1	.	.	-6%	.
NNC(=O)c1cc2c(ccc3ccccc32)o1	4%	-18%	22µM*	8%
Cc1ccc2nc(-c3ccc(NC(=O)COC(=O)c4ccc(Br)o4)cc3)sc2c1	4%	0%	-1%	.
C[n+]1c(/C=C/c2ccc3c(c2)OCO3)ccc2ccccc21	12%	-1%	3%	?
COc1ccc2nc(N3C(=O)C(O)=C(C(=O)c4ccco4)C3c3ccccc3OC)sc2c1 (stereo not given)	1%	4%	?	11%
COCCNc1nc(-c2cc(C)c(C)cc2C)cs1	-4%	2%	13µM*	10%
O=C(N/N=C/c1ccccc1O)NC12CC3CC(CC(C3)C1)C2	-4%	10%	3%	?
COc1ccnc2c1c(=O)n(Cc1ccccc1Cl)c(=O)n2C	2%	-19%	13µM*	-6%
Cc1cc(C(=O)Nc2ccc(Cl)cc2)c(C)n1-c1ccccc1	-1%	1%	-2%	-9%
SMILES	USP2a block	Tb PFK inh	GLS inh	p53 reactivation
COc1ccc(-c2noc(CC(=O)Nc3cc(OC)ccc3OC)n2)cc1	.	.	8%	.
Cc1cccc(OCC(=O)NCC2(N3CCN(C)CC3)CCCCC2)c1	.	.	3%	.
C(=Nc1ccc(N2CCOCC2)cc1)c1c[nH]c2ccccc12	5%	2%	11µM*	12%
Cc1nn(-c2ccccn2)c(C)c1Oc1ccccc1O	2%	7%	6%	?
Cc1cc(/C=C(/C#N)c2nc3ccccc3[nH]2)c(C)n1-c1cc(C(=O)O)cc(C(=O)O)c1	5%	-29%	18µM*	5%
C/C(=N\Nc1ccc(Cl)c(C(=O)O)c1)c1cccc2ccccc12	-8%	-7%	11µM*	16%
O=C(COc1ccc(Cl)cc1Cl)Nc1ccccn1	-1%	17µM*	2%	-7%
Cn1c(=O)c2ccccc2n2c(=S)[nH]nc12	-1%	0%	10µM*	2%
Cc1ccc(N=Nc2ccc(N)cc2C)c(S(N)(=O)=O)c1	9%	2%	0%	?
CC1=NN(C(N)=S)C(=O)C1N=Nc1ccc(F)cc1 (stereo not given)	4%	0%	16%	25µM*
COc1cccc(/C=N/n2c(C3CCCCC3)n[nH]c2=S)c1O	0%	?	7.9µM*	4%
COc1ccc2[nH]c3c(=O)n(Cc4ccc(C(=O)N5CCCC5)cc4)c(=S)[nH]c3c2c1	3%	-6%	10µM*	-4%
N=C1/C(=C/c2ccc(-c3cccc(C(=O)O)c3)o2)C(=O)N=C2SC=C(c3ccccc3)N12	-3%	-1%	22µM*	1%
C/C(=N\Nc1ccc(Cl)c(C(=O)O)c1)c1cc2ccccc2o1	1%	3%	10µM*	4%
CCOC(=O)C1CCCN(C(=O)c2cc(-c3ccncc3)nc3ccccc23)C1 (stereo not given)	0%	-5%	-1%	-9%
FC(F)(F)c1cccc(NC(=S)NNC(=S)Nc2cccc(C(F)(F)F)c2)c1	2%	-22%	.	-3%
COc1cc(/C=C(\CCC(=O)O)c2nc3ccccc3s2)ccc1OCC(=O)Nc1c(Cl)cccc1Cl	2%	-3%	10µM*	7%
C(=C\c1ccccc1)/C=N/Nc1nc2ccccc2[nH]1	1%	7%	21%	8.9µM*
COc1cccc(NC(=O)c2cc3cccc(OC)c3o/c2=N\O)c1	-1%	0%	.	?
COc1ccnc2c1c(=O)n(Cc1ccc(Cl)cc1Cl)c(=O)n2C	0%	-2%	11µM*	-16%
N#CC1=C(N)n2c(s/c(=C\c3ccco3)c2=O)=C(C#N)C1c1ccco1 (stereo not given)	-2%	0%	11µM*	10%
CC(C)N(Cc1nc(-c2ccc(Cl)cc2)no1)C(=O)c1ccco1	.	.	-5%	.
CCCn1c(C)cc(C(=O)CSc2nc3ccccc3c(=O)n2Cc2ccco2)c1C	-4%	-1%	8%	25µM*
Cc1ccc(C(=O)NC2CCCCC2)cc1	-1%	-2%	12%	26%
O=C(/C=C/c1ccc2c(c1)OCO2)c1ccccn1	0%	-14%	8%	32µM*
CC(C)C1Nc2ccc(C(=O)O)cc2C2C=CCC21 (stereo not given)	16%	-18%	219%	-1%
Cc1cccc(C)c1NC(=S)NCCc1ccc(O)c(O)c1	-8%	-14%	4µM*	-12%
CCOc1ccc(NC(=O)c2ccncc2)cc1	0%	-1%	4%	18%
